# Screen size: about 310,000 compounds; about 14,000 (4.5%) showed an effect of 50% or more. The effect is printed as a negative number. This excerpt belongs to a sample that is enriched for strong results. Where a SMILES comes first, the peptide text is derived from it. The star is where a group is joined. PhAc = O=C(Cc1ccccc1)*; OBn = c1ccc(CO*)cc1
# Target: human ether-à-go-go-related gene (hERG) potassium channel (human, UniProt Q12809)
# Assay: primary screen, population patch clamp on CHO cells stably expressing hERG; higher = less effect of the substance
# 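Note: peak tail current of the secondary pulse compared with the same well before compound.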
# Chain of human ether-à-go-go-related gene (hERG) potassium channel (Q12809 whole entry, looked up): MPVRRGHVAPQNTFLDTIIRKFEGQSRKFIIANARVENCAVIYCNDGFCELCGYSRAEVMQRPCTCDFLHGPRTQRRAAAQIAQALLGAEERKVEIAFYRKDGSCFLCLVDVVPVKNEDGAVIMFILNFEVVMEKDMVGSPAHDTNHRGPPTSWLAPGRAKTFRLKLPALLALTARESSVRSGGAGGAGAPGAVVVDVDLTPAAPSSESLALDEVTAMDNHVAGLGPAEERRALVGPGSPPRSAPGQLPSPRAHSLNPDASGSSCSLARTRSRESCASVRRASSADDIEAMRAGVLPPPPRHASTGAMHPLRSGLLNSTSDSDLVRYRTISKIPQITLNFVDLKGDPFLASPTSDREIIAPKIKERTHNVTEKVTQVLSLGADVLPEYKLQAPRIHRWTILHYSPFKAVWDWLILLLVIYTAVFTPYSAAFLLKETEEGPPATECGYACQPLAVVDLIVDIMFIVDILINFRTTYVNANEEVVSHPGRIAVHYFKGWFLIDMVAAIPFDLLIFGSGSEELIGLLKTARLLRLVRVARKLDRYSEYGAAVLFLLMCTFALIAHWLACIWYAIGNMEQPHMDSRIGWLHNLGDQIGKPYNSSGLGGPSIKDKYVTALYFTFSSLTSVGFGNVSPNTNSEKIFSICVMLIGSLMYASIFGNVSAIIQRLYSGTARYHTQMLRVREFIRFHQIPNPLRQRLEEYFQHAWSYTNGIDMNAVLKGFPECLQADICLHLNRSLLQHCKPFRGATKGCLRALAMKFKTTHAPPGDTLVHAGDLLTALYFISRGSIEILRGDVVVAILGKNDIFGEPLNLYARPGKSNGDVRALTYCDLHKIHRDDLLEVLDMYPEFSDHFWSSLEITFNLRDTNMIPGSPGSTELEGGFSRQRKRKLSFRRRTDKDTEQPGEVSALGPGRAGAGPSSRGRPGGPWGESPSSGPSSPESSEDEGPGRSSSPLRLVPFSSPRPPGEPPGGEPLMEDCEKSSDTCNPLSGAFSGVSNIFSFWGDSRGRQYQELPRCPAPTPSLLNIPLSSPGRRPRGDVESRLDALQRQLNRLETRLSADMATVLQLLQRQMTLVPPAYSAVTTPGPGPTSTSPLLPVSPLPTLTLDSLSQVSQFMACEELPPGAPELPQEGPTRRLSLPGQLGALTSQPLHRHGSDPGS
row,Compound,"hERG current change (%, negative = inhibition) at 10uM"
1,Cc1ccc(S(=O)(=O)N2CCOC2CNC(=O)C(=O)NCc2ccccc2)cc1 (stereo not shown),-10.3%
2,O=C(CSc1nnc(COc2ccc(Cl)cc2)o1)N1CCN(c2ccccc2)CC1,-1.37%
3,CCOc1cc(CNc2ccc3[nH]c(=O)[nH]c3c2)ccc1OCC(=O)NC(C)(C)C,12.4%
4,Cc1ccc(S(=O)(=O)N2CCOCC2)cc1NC(=O)Cn1ccsc1=N.Cl,-5.64%
5,Cc1cc(C(=O)NC2CCCc3ccccc32)ccc1[N+](=O)[O-] (stereo not shown),9.18%
6,Cc1ccc(-c2ccc(CCC(=O)O)n2Cc2ccco2)cc1,12.2%
7,O=C(Nc1ccc2c(c1)OCO2)c1cccc2c1C(=O)N(Cc1cccnc1)C2,-47%
8,CC1(C)CC(CNCCC(c2ccc(F)cc2)c2ccco2)CCO1 (stereo not shown),-62.5%
9,Cc1ccc(C(=O)N/C(=C\c2ccccc2)C(=O)NCCCn2ccnc2)cc1,-84.8%
10,CCN1CCCC1CN(Cc1cc2ccc(C)cc2[nH]c1=O)C(=S)Nc1ccc(F)cc1 (stereo not shown),-78.5%
11,O=C(NCc1ccco1)/C(=C\C=C\c1ccccc1)NC(=O)c1ccco1,-38.3%
12,Cn1c(SCc2ccc(C#N)cc2)nnc1-c1ccccc1,-29%
13,CSC1=N/C(=C/c2ccc(-n3cncn3)cc2)C(=O)N1,6.6%
14,COCCCn1cnc2c(c1=O)c1nc3ccccc3nc1n2-c1ccccc1,-56.6%
15,Cc1[nH]c2ccccc2c1CN1CCN(c2ccccn2)CC1,-52.7%
16,O=C(Nc1ccc(S(=O)(=O)Nc2ncccn2)cc1)c1cncc(Br)c1,10.6%
17,CN(c1ccccc1)S(=O)(=O)c1ccc(Cl)c(C(=O)Nc2ccncc2)c1,-5.35%
18,O=C(CNC(=O)c1ccccc1)OCc1nnc(-c2ccc(Cl)cc2)o1,-10.4%
19,COc1ccc(-n2cc(CNCC3CC(=O)N(C4CC4)C3)c(-c3ccccc3Cl)n2)cc1 (stereo not shown),-13.4%
20,O=C1c2ccccc2-c2onc3c(N4CCN(CCO)CC4)cc(N4CCN(C(=O)c5ccco5)CC4)c1c23,-22.1%
21,CS(=O)(=O)c1ccccc1C(=O)NC1CCCc2ccccc21 (stereo not shown),66.1%

row,Compound,"hERG current change (%, negative = inhibition) at 10uM"
1,CCN(CC(=O)Nc1ccc(OC)cc1)C(=O)CSCC(=O)Nc1ccc(C)cc1,-23.5%
2,O=C(Oc1c(-c2ccccc2)c(=O)n2c3c(cccc13)CC2)c1ccco1,-62%
3,Cc1c(CCOC(=O)C23CC4CC(CC(C)(C4)C2)C3)sc[n+]1Cc1ccccc1.[Cl-],-34.5%
4,CC(C)O.COC(=O)Nc1ccc2c(c1)N(C(=O)CCN1CCN3CCCC3C1)c1ccccc1CC2.Cl.O (stereo not shown),1.43%
5,CCOC(=O)N1CCN(C(=O)c2cc3cc(F)ccc3[nH]2)CC1,-19.8%
6,CCCN(CCC)S(=O)(=O)c1ccc2c(c1)CCCN2C(C)=O,-47.2%
7,CCN(CC)CCCOc1ccc(Cl)c(Cl)c1,-60.5%
8,COCCN(C(=O)c1csnn1)C(C(=O)NC1CCCC1)c1ccccc1 (stereo not shown),3.23%
9,CCOC(=O)N1CCN(C(=O)CSc2nc3c([nH]c4ccccc43)c(=O)n2CC)CC1,-13.8%
10,CN1CCN(C(=O)c2cc3cc(Cl)ccc3[nH]2)CC1.Cl,-35.7%
11,CC(OC(=O)c1ccc(Cl)c([N+](=O)[O-])c1)C(=O)N1CCN(Cc2ccccc2)CC1 (stereo not shown),-71.1%
12,CN(c1ccccc1)S(=O)(=O)c1cc(C(=O)OCC(N)=O)ccc1Cl,-4.09%
13,COc1ccc(CN2CCN(CCCc3ccccc3)CC2)c(OC)c1,-76.6%
14,CCNC(=O)N1CCN(C(=O)NCC)CC1,15.7%
15,COC(=O)c1cc(S(=O)(=O)NCC2CCN(Cc3ccc(Cl)cc3)CC2)cn1C,-17%
16,O=C(/C=C(/c1ccc(Cl)cc1)n1cncn1)c1ccccc1,-27.5%
17,CC(C)O.COc1cc(/C=N/NC(=O)c2ccc(O)cc2)ccc1Oc1ccc([N+](=O)[O-])cn1,-32%
18,Cc1ccc(NC(=O)c2sc3ccccc3c2Cl)nc1,8.87%
19,CCn1ncc(/C=C/C(=O)c2ccccc2)c1C,5.83%
20,CC(C)(CC(=O)N1CCN(c2ccc(Cl)cc2)CC1)CC1=NS(=O)(=O)c2ccccc2N1,-61.1%
21,Cl.NC1C=CC=C(C(=O)O)C1 (stereo not shown),3.23%

row,Compound,"hERG current change (%, negative = inhibition) at 10uM"
1,O=C(O)CC(NC(=O)C(c1ccccc1)c1ccccc1)c1cccc([N+](=O)[O-])c1 (stereo not shown),2.05%
2,COc1cc(CNCCCCO)ccc1OCc1ccccc1F.Cl,-14.2%
3,O=C(CNC(=O)Cc1ccccc1)NCC(=O)OCc1ccccc1 (PhAc-Gly-Gly-OBn),12.4%
4,COc1ccc(OCc2cc(C(=O)O)c(C)o2)cc1,2.69%
5,Cc1ccc(NC(=O)CNC(=O)c2cccs2)c(O)c1,15.1%
6,Cc1ccc2c(C(=O)CN3CCCC3)c(C)[nH]c2c1,-6.89%
7,Cc1ccc(Nc2c3c(nc4ccccc24)CCC3)cc1.Cl,-78.8%
8,Cc1ccn2c(=O)nc(SCc3cccc(C(F)(F)F)c3)nc2c1,-51.5%
9,CC(C)(O)C#Cc1ccc(CN2CCC(CO)(CCc3ccccc3)CC2)cc1,-39.8%
10,COc1ccc2[nH]c(C)c(CCNC(=S)Nc3ccccc3OC)c2c1,8.79%
11,COc1ccccc1NS(=O)(=O)c1ccc(C(=O)NCC2(N(C)C)CCCCC2)cc1,3.78%
12,CC(C)c1ccc(/C=N/N2CCCCC2)cc1.O=C(O)C(=O)O,-84.3%
13,CCC1CCCCN1CC(O)COCc1cccc(OC)c1 (stereo not shown),3.15%
14,C=CCn1c(O)c(N=NC(=O)CNC(=O)c2ccco2)c2ccccc21,-4.55%
15,COC(=O)c1ccc(Cn2c(CN3CCOCC3)nc3ccccc3c2=O)o1,-5.56%
16,Cc1ccc(CN2C(=O)CCC2C(=O)NCc2ccc3c(c2)OCO3)cc1 (stereo not shown),-17.4%
17,COc1ccc(CC(=O)Nc2nc3n(n2)C(c2ccccc2)CC(=O)N3)cc1OC (stereo not shown),5.18%
18,CCOC(=O)C1C2C=CC3(CN(Cc4cccs4)C(=O)C13)O2 (stereo not shown),1.73%
19,Cc1ccc(NC(=O)C2CCCN2S(=O)(=O)c2ccc(-c3ccc(=O)[nH]n3)s2)c(C)c1 (stereo not shown),-15.4%
20,COc1ccc(C(=O)ON=C2CCN(c3ccc([N+](=O)[O-])cc3)CC2)cc1,-68.5%
21,CCCCn1c(SCC(=O)NC2CC2)nc2ccccc2c1=O,-4.62%

row,Compound,"hERG current change (%, negative = inhibition) at 10uM"
1,O=C(Nc1cc(Cl)cc(Cl)c1)N1CCN(C(=O)C2CCCO2)CC1 (stereo not shown),-26.4%
2,Cn1cc(CN2CCCC(CNC(=O)c3ccc4c(c3)OCO4)C2)c2ccccc21 (stereo not shown),-43.6%
3,Clc1nc(-c2ccccc2)ncc1Oc1ccccc1,14.6%
4,Cc1cccc(-c2noc(-c3ccno3)n2)c1,-53%
5,COc1ccc(N2CC(O)(c3ccc(F)cc3)[N+]3=C2CCCC3)cc1.[Br-] (stereo not shown),-3.37%
6,CS(=O)(=O)Nc1ccc(C(=O)NCc2ccco2)cc1,0.221%
7,CC(=O)Nc1ccc(N(C(=O)c2cnccn2)C(C(=O)NC2CCCCC2)c2ccc(F)cc2)cc1 (stereo not shown),0.645%
8,COc1cc(C2NC(=O)NC(C)=C2C(=O)OCC2CCCO2)cc(OC)c1OC (stereo not shown),18.8%
9,Cc1ncoc1C(=O)NC1CC(C)(C)Cc2c1cnn2-c1ccccc1 (stereo not shown),-20.5%
10,COC(=O)C1CCN(C(=O)COC(=O)Cc2c[nH]c3ccccc23)CC1,3.1%
11,CCC(C)NS(=O)(=O)c1ccc(OCC(=O)Nc2ccc3c(c2)OCCO3)cc1 (stereo not shown),-26.3%
12,COc1ccc(C2=NS(=O)(=O)N(C)C(C(=O)N(C)Cc3ccccc3)=C2)cc1,-69.9%
13,CCOC(=O)N1CCC(Nc2c(NCCN3CCN(c4cccc(Cl)c4)CC3)c(=O)c2=O)CC1,-0.879%
14,COc1ccccc1NC(=O)c1ccc(Cl)c(S(=O)(=O)NCc2ccco2)c1,-37.7%
15,COc1ccc(CN2C[C@H](C)[C@@H](CC(=O)NCc3ccccc3)C2=O)cc1,-10.7%
16,CCc1ccccc1NC(=S)N(CCCN1CCOCC1)Cc1cccs1,-53.5%
17,COc1cc(/C=C2\SC(=O)NC2=O)ccc1Oc1ccc([N+](=O)[O-])cc1[N+](=O)[O-],20.2%
18,OCCC1CN(Cc2ccc(Oc3ncccn3)cc2)CCN1C1CCCC1 (stereo not shown),8.16%
19,Cc1noc(C)c1CCC(=O)NC1CCCN(Cc2ccc(Cl)cc2)C1 (stereo not shown),-24%
